KCNQ2 enhance: potentiators of rat KCNQ2 potassium channel; CHO-K1 KCNQ2, FluxOR thallium flux fluorescence; active compounds read high; B-score at 10 µM; 0.54% of 310,000 active;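 active means fluorescence ratio B-score at least 3 SD of library B-scores, with initial fluorescence B-score within 3 of them, cut at about 5.3 in these data; same plate scores as AID 2156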;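 further: B-score of peak minus minimum over baseline fluorescence ratio after K+ and Tl+ stimulus; positive B-score means potentiation of KCNQ2 with more thallium influx and brighter signal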
KCNQ2 inh: rat KCNQ2 potassium channel inhibitors, primary screen, cell-based, CHO-K1, FluxOR thallium flux, B-score; Potassium voltage-gated channel subfamily KQT member 2 (Rattus norvegicus), O88943; 20 min; active compounds read low; B-score at 10 µM; 1.1% of 310,000 active;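 active means fluorescence ratio B-score at most minus 3 library SDs, with starting brightness B-score within 2 library SDs, cut at about -5.5 in these data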
Kir21 confirm: mouse Kir2.1 channel blockers, retest, confirmation, cell-based, FluxOR thallium flux, duplicate | AID 2032, 2009 | Kir2.1-expressing cells, FluxOR thallium flux fluorescence; active compounds read low | Tl flux remaining, % of negative control (active compounds read low), % at 10 µM | 41% of 2,300 active | shares compounds with KCNQ2 enhance;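 active means Primary-screen hit whose thallium flux fell at least 3 control SD below untreated wells in both duplicates, with normal baseline fluorescence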
HEK293 Tl flux: counter-screen for Kir2.1 inhibitors: effect in parental HEK293 cells; shares compounds with KCNQ2 enhance; FluxOR thallium flux fluorescence; 0% = unstimulated blank wells; FluxOR signal as % of negative control (100 = no effect), % at 10 µM; 19% of 2,300 active; AID 2105;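 active means dye signal at least 3 control SD above or below untreated wells in both duplicates, raw fluorescence within 3, either direction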;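 further: percent is based on the flux ratio of peak minus minimum fluorescence over baseline F0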
CHO-K1 ctr: nonspecific thallium flux increase in parental CHO-K1, confirmation, counter-screen for KCNQ2 potentiator project, cell-based, FluxOR thallium flux, duplicate. AID 2282, 2010. activity increase over 3SD of controls, % at 10 µM. shares compounds with KCNQ2 enhance. 43% of 1,200 active. parental CHO-K1 cells, FluxOR thallium flux fluorescence; zero = vehicle mean+3SD, 100% = vehicle-minus-blank window;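 active means signal rise of at least 3 SD above the untreated control mean, in both duplicate wells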;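 further: counter screen of KCNQ2 potentiator hits so any rise reflects channel-independent effects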
KCNQ1 sel pot: human KCNQ1 channel potentiation off-target, confirmation, selectivity assay for KCNQ2 potentiator project, cell-based, CHO, FluxOR thallium flux | shares compounds with KCNQ2 enhance | CHO KCNQ1 stable, FluxOR thallium flux fluorescence; beyond 3SD, as % of vehicle-control signal | activation over 3SD threshold, % at 10 µM | 28% of 1,200 active | AID 2283, 2010;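 active means fluorescence ratio rise of at least 3 SD of vehicle wells above their mean, in both replicate wells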
Target sequence (P51787 whole entry, looked up): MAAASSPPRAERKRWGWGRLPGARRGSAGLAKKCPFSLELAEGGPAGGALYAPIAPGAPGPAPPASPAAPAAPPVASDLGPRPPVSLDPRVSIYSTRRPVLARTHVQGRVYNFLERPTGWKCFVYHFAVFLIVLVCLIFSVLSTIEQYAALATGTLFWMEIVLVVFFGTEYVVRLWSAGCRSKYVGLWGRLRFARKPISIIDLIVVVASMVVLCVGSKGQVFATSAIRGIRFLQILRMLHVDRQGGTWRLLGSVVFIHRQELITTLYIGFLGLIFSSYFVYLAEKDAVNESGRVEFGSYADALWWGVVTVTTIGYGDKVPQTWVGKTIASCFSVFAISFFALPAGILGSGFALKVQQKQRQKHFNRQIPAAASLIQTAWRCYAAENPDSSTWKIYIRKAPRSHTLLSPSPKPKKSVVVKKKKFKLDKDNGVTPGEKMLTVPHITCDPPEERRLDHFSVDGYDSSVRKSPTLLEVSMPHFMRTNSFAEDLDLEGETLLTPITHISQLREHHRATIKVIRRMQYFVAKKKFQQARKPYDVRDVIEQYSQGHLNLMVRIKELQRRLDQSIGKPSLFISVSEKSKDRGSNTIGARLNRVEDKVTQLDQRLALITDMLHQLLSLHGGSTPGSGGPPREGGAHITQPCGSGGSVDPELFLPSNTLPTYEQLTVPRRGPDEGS
KCNQ2 pot conf: rat KCNQ2 channel potentiators, confirmation, cell-based, CHO, FluxOR thallium flux, duplicate; shares compounds with KCNQ2 enhance; CHO-KCNQ2 cells, FluxOR thallium flux fluorescence; potentiation, less the hit threshold, % at 10 µM; 68% of 1,200 active; AID 2287, 2010;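 active means fluorescence ratio rising 3 SD or more over the vehicle control mean in both replicates, plus primary screen hit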;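 further: peak minus minimum thallium fluorescence divided by baseline after K/Tl stimulus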
Kir21 spec: mouse Kir2.1 channel activation off-target, confirmation, selectivity assay for KCNQ2 potentiator project, cell-based, HEK293, FluxOR thallium flux; shares compounds with KCNQ2 enhance; HEK293 Kir2.1, FluxOR thallium flux fluorescence; activity over 3SD threshold, % at 10 µM; 2% of 1,200 active; AID 2345, 2010;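 active means fluorescence ratio rise of at least 3 SD above the vehicle-control mean, seen in both replicates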
KCNQ2 W236L MoA: potentiators of retigabine-insensitive KCNQ2 W236L, mechanism study for KCNQ2 potentiator project, cell-based, rat KCNQ2 W236L, CHO, automated patch clamp. AID 2558, 2010. automated patch clamp current. shares compounds with KCNQ2 enhance. current increase over 3SD of negative controls (%), active compounds read high, % at 25 µM. 10% of 940 active;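 active means current increase at least 3 SD of the untreated controls above them in both duplicate recordings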
Large screens that a line does not name were inactive (follow-up assays come after a bar, where shown). An excerpt weighted towards active compounds, which were near 1.6% of everything screened.

O=C(Nc1ccc(-c2ccc3nncn3n2)cc1)c1ccc(Br)o1	none (no result: KCNQ2 enhance)
CC(C)Cc1nc(SCC(=O)N2CCCCC2)c2c(=O)n(C)c(=O)n(C)c2n1	KCNQ2 enhance 26.8 | Kir21 confirm inactive | HEK293 Tl flux inactive | CHO-K1 ctr inactive | KCNQ1 sel pot inactive | KCNQ2 pot conf 121.3 | Kir21 spec inactive | KCNQ2 W236L MoA inactive
COc1ccc(-c2noc(CCCOc3ccc(Cl)cc3Cl)n2)cc1	none (no result: KCNQ2 enhance)
CCC1(CC)Cc2ccccc2-c2nc(-c3ccccc3)oc(=O)c21	none (no result: KCNQ2 enhance)
Cc1cc(NCc2ccccc2)nc2ccccc12	none
CN(C)CCCNc1cn[nH]c(=O)c1Cl	none (no result: KCNQ2 enhance)
COc1cc(/C=C/C(=O)Nc2cc(S(=O)(=O)N3CCOCC3)ccc2N2CCCC2)cc(OC)c1OC	none (no result: KCNQ2 enhance)
c1ccc2c(NCC3CCCO3)nc(N3CCCCC3)nc2c1 (centres undefined)	none
CC(NC(=O)CCC1COc2ccccc2O1)c1ccccc1 (centres undefined)	none
COc1ccc(C(=O)NC(CC(=O)O)c2cc([N+](=O)[O-])ccc2Cl)c(SC)c1 (centres undefined)	none (no result: KCNQ2 enhance)
CCOc1ccc(NS(=O)(=O)c2ccc(OC)c(C)c2)cc1	none | Kir21 confirm inactive | HEK293 Tl flux inactive
c1ccc(COn2nnc3ccccc32)c(COn2nnc3ccccc32)c1	none (no result: KCNQ2 enhance) | Kir21 confirm 72% | HEK293 Tl flux inactive
CCN1CCN(S(=O)(=O)c2ccc(Cl)c(C(=O)Nc3ccccc3N3CCOCC3)c2)CC1	none (no result: KCNQ2 enhance)
COc1ccc(S(=O)(=O)N2CCc3ccccc32)cc1OC	none | Kir21 confirm 51.5% | HEK293 Tl flux inactive
CCc1ccc(O)c(N=Cc2cccc(C)c2O)c1	KCNQ2 enhance 7.45 | Kir21 confirm inactive | HEK293 Tl flux inactive | CHO-K1 ctr inactive | KCNQ1 sel pot inactive | KCNQ2 pot conf 17.4 | Kir21 spec inactive | KCNQ2 W236L MoA inactive
CCOc1cc(C2NC(=O)CCC2[N+](=O)[O-])cc(Br)c1OCC (centres undefined)	none
CCOc1ccc(C(=O)NC(=S)N(Cc2ccccc2)Cc2ccccc2)cc1	KCNQ2 enhance 20 | Kir21 confirm inactive | HEK293 Tl flux 176% | CHO-K1 ctr inactive | KCNQ1 sel pot inactive | KCNQ2 pot conf 0.5 | Kir21 spec inactive | KCNQ2 W236L MoA inactive
Cc1ccc(CNC(=O)c2ccc(OCC(C)C)cc2)n1C	none (no result: KCNQ2 enhance)
Cc1nc2ccc([N+](=O)[O-])cc2c(=O)n1Cc1ccccc1Br	none (no result: KCNQ2 enhance)
Cc1ccc(OCC(=O)NC2CCCCCC2)cc1C	KCNQ2 enhance 6.5 | Kir21 confirm inactive | HEK293 Tl flux inactive | CHO-K1 ctr inactive | KCNQ1 sel pot inactive | KCNQ2 pot conf 2.0 | Kir21 spec inactive | KCNQ2 W236L MoA inactive
COc1ccc2oc(C(=O)N3CCN(C(=O)c4ccco4)CC3)c(C)c2c1	none
Cc1cc(SCC(=O)NCC(c2cccs2)N2CCOCC2)c(C)cc1Br (centres undefined)	KCNQ2 enhance 5.4 | Kir21 confirm inactive | HEK293 Tl flux inactive | CHO-K1 ctr 38 | KCNQ1 sel pot inactive | KCNQ2 pot conf inactive | Kir21 spec inactive | KCNQ2 W236L MoA inactive
COc1ccc(NC(=O)CCN2C(=O)c3ccncc3C2=O)cc1OC	none
C/C(=N/NC(=O)Cc1ccccc1)c1ccc(C)s1	none
COc1ccc(CNC(=O)CN(Cc2ccc(C)cc2)C(=O)c2csnn2)cc1	none
CCSc1nnc(NC(=O)CC)s1	none
NC12CC3CC(C1)CC(CO)(C3)O2	none
COC(=O)c1ccc(NC(=S)NCCCn2ccnc2)cc1	none (no result: KCNQ2 enhance)
CCCCCNc1nc(NCCCO)c(C#N)c2c1CN(C)CC2	none
CCCCCCC/C(C)=N/NC(=O)CC(=O)NCCc1ccccc1	KCNQ2 enhance 5.58 | Kir21 confirm inactive | HEK293 Tl flux inactive | CHO-K1 ctr 7.3 | KCNQ1 sel pot inactive | KCNQ2 pot conf inactive | Kir21 spec inactive
O=C(OCC(=O)N(C1CCCCC1)C1CCCCC1)c1ccc(O)cc1	none
O=C(Nc1ccc(CSc2ccccc2)cc1)c1ccco1	KCNQ2 enhance 6.94 | Kir21 confirm inactive | HEK293 Tl flux inactive | CHO-K1 ctr 75.8 | KCNQ1 sel pot inactive | KCNQ2 pot conf inactive | Kir21 spec inactive | KCNQ2 W236L MoA inactive
CC1(C)Cc2c(c(N3CCOCC3)nc3snc(NC(=O)c4ccccc4)c23)CO1	KCNQ2 enhance 8.64 | Kir21 confirm inactive | HEK293 Tl flux inactive | CHO-K1 ctr inactive | KCNQ1 sel pot inactive | KCNQ2 pot conf 27.7 | Kir21 spec inactive | KCNQ2 W236L MoA inactive
CCN(CC)S(=O)(=O)c1cccc(C(=O)N[C@H](C(=O)NNC(=O)c2ccccc2)C(C)C)c1	KCNQ2 enhance 8.03 | Kir21 confirm inactive | HEK293 Tl flux inactive | CHO-K1 ctr inactive | KCNQ1 sel pot 0.2 | KCNQ2 pot conf inactive | Kir21 spec inactive
COc1ccc(S(=O)(=O)N2CCN(Cc3ccc(Cl)cc3)CC2)cc1	none (no result: KCNQ2 enhance)
COc1ccc(C(C(=O)NC2CCCC2)N(C(=O)c2ccco2)c2cc3c(cc2C(C)=O)OCO3)cc1 (centres undefined)	none
Cc1ccc(C2CC2C(=O)NNC(=S)Nc2cccc(Cl)c2)cc1 (centres undefined)	KCNQ2 enhance 18 | Kir21 confirm inactive | HEK293 Tl flux inactive | CHO-K1 ctr inactive | KCNQ1 sel pot inactive | KCNQ2 pot conf 84 | Kir21 spec inactive | KCNQ2 W236L MoA inactive
Cc1cccc(OCC(O)CN2CCc3ccccc3C2)c1 (centres undefined)	none | Kir21 confirm 42.0% | HEK293 Tl flux inactive
COc1ccc(N2CCN(Cc3cc(=O)c(OCC(=O)NC4CCCC4)co3)CC2)cc1	none (no result: KCNQ2 enhance)
CCN(CC(=O)NCc1ccc(Cl)cc1)C(=O)c1ccc(S(=O)(=O)NCc2ccco2)cc1	none (no result: KCNQ2 enhance)
CSCCC(NC(=O)c1ccccc1Cl)C(=O)OCC(=O)N1CCCC1=O (centres undefined)	none
CCc1ccc(OCC(=O)Nc2ccncc2)c(Br)c1	none
Cc1cc(Br)ccc1OCC(=O)NNC(=O)C(=O)Nc1ccccc1	KCNQ2 enhance 11.3 | Kir21 confirm inactive | HEK293 Tl flux 227.5% | CHO-K1 ctr 69.9 | KCNQ1 sel pot inactive | KCNQ2 pot conf 36.2 | Kir21 spec inactive | KCNQ2 W236L MoA inactive

Source: PubChem
